Compounds without any hit were thinned out: in the full panel of roughly 83,000, 20% have a hit.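 96-well plates, one dose, 48 hours. Percent growth reported; active if below 10.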 A number with no mark means an inactive call. The source made the active and inactive calls.
Test system: IGROV1 ovarian
Experiment: NCI-60 one-dose screen, 48 h (100 = growth as untreated, 0 = no growth, -100 = all killed)
Settings: 10 µM unless noted

| SMILES | growth |
| --- | --- |
| Cc1c(C(N)=O)sc2c1c(=O)n(Cc1ccccc1)c1nnc(S(C)(=O)=O)n21 | 106% |
| COc1ccc(C(=O)N2N=C(c3ccc(Br)cc3)CC2c2cn(-c3ccccc3)nc2-c2ccccc2)cc1 (stereo unspecified) | 85.2% |
| CCOC(=O)CNS(=O)(=O)CC(=O)c1ccccc1 | 94.6% |
| C=C(NC(=O)[C@H](C(C)C)N(C)c1cccc2[nH]ccc12)C(=O)OC | 111% |
| COC1=C(OC)C(=O)c2ccccc2C1=O | 104% |
| O=C(Cc1ccccc1[N+](=O)[O-])c1ccc2c(c1)OCO2 | 114% |
| COC(=O)c1c[n+]([O-])ccc1OC | 107% |
| CC(C)C(=O)c1ccc(Cl)s1 | 96.2% |
| CCOC(=O)c1csc(-c2ccc(COC(=O)c3ccccc3)o2)n1 | 103% |
| OCCN1CCN(CC/C=C2/c3ccccc3Sc3ccc(C(F)(F)F)cc32)CC1 | 55.8% |
| CCCCCCCCCCCCCCCCCC(=O)Nc1ccc(O)cc1 | 105% |
| OCCN1CCCN(CCCN2c3ccccc3Sc3ccc(C(F)(F)F)cc32)CC1 | 41.3% |
| C=C1CCC2C3(C)COC(c4ccccc4)OC3CCC2(C)C1C/C=C1/C(=O)OCC1O (stereo unspecified) | 59.2% |
| Cc1c(CN(C)C)cc(C(C)C)cc1C(C)C | 119% |
| CC(=O)Oc1cc2ccccc2cc1C(C)C | 123% |
| O=C1C(Cl)=C(SC2=NCCN2)C(=O)c2ccccc21 | 49.9% |
| Cc1ccc(C(=O)Nc2ccc(CN3CCN(C)CC3)c(C(F)(F)F)c2)cc1C#Cc1cnc(N)c2ccc(F)cc12 | -82.9% (active) |
| Cc1ncc(C(=O)Nc2ccc(CN3CCN(C)CC3)c(C(F)(F)F)c2)cc1C#Cc1c(N)ncc2ccccc12 | -77.1% (active) |

Test system: OVCAR-3 ovarian
Experiment: as above
Settings: 10 µM unless noted

| SMILES | growth |
| --- | --- |
| O=C(N/N=C/c1ccccc1Cl)c1cccc2ccccc12 | 110% |
| CCOP1(=O)CC(C)=C(Cl)C(P(=O)(O)O)C1 (stereo unspecified) | 113% |
| CN1CCN(Cc2ccc(NC(=O)c3ccc(C#Cc4c(N)ncc5ccc(F)cc45)cc3)cc2C(F)(F)F)CC1 | -25.9% (active) |
| CCCCCCCCC(=O)Nc1ccc(O)cc1 | 102% |
| COc1ccc(-c2cc(C#N)c(NNC(C)=O)[nH]2)cc1 | 104% |
| COc1cc(-c2nc(/C=C3/C(=O)Nc4ccccc43)c3ccccn23)cc(OC)c1OC | -8.37% (active) |
| CCN(CC)CCNc1ncnc2c1cnn2-c1ccc(Cl)cc1 | 63.1% |
| Nc1cc2c(cc1Br)[nH]c(=O)c1ccccc12 | 2.99% (active) |
| COc1ccc(C(=O)CN2C(=O)NC(c3ccccc3)(c3ccccc3)C2=O)cc1 | 107% |
| CC[C@@H](C)/C=C(C)/C=C/C(=O)c1c(O)c(-c2ccc(OC(=O)[C@@]34CC[C@@](C)(C(=O)O3)C4(C)C)cc2)cn(O)c1=O | 30.1% |
| COc1ccc2c(N)ncc(C#Cc3cc(C(=O)Nc4ccc(CN5CCN(C)CC5)c(C(F)(F)F)c4)cnc3C)c2c1 | 11.7% |
| COc1cc2c(cc1OC)C(Cc1cc(OC)c(OC)cc1[N+](=O)[O-])=NCC2 | 95.4% |
| Cc1ccc(C(=O)C(Br)C(Br)c2ccccc2)cc1 (stereo unspecified) | 61.7% |
| Br/C(=N\Nc1nn[nH]n1)c1ccccc1 | 120% |
| Cc1c(C(N)=O)sc2c1c(=O)n(Cc1ccccc1)c1nnc(S(C)(=O)=O)n21 | 79.6% |
| COc1ccc(C(=O)N2N=C(c3ccc(Br)cc3)CC2c2cn(-c3ccccc3)nc2-c2ccccc2)cc1 (stereo unspecified) | 53.4% |
| CCOC(=O)CNS(=O)(=O)CC(=O)c1ccccc1 | 126% |

| SMILES | growth |
| --- | --- |
| COc1ccc(C(=O)c2no[n+]([O-])c2C(=O)c2ccc(OC)cc2)cc1 | -100% (active) |
| C=C(NC(=O)[C@H](C(C)C)N(C)c1cccc2[nH]ccc12)C(=O)OC | 103% |
| COC1=C(OC)C(=O)c2ccccc2C1=O | 87.8% |
| O=C(Cc1ccccc1[N+](=O)[O-])c1ccc2c(c1)OCO2 | 103% |
| O=C(CN1CCN(c2cccc(Cl)c2)CC1)N1CCN(c2nnc(-c3ccc(Cl)cc3)c(-c3ccc(Cl)cc3)n2)CC1 | 72.6% |
| CC(C)C(=O)c1ccc(Cl)s1 | 106% |
| CCOC(=O)c1csc(-c2ccc(COC(=O)c3ccccc3)o2)n1 | 116% |
| OCCN1CCN(CC/C=C2/c3ccccc3Sc3ccc(C(F)(F)F)cc32)CC1 | 80% |
| CCCCCCCCCCCCCCCCCC(=O)Nc1ccc(O)cc1 | 103% |
| OCCN1CCCN(CCCN2c3ccccc3Sc3ccc(C(F)(F)F)cc32)CC1 | 78.7% |
| Cc1c(CN(C)C)cc(C(C)C)cc1C(C)C | 120% |
| CC(=O)Oc1cc2ccccc2cc1C(C)C | 115% |
| COc1cc2cc3cc4cc(OC)c(OC)cc4c(C)[n+]3cc2cc1OC (tested in a mixture with another compound) | 65.9% |
| COc1ccc(NC(=O)/C=C(C)/C=C/C=C(C)/C=C/C2=C(C)CCCC2(C)C)cc1 | 66.5% |
| Cc1ccc(C(=O)Nc2ccc(CN3CCN(C)CC3)c(C(F)(F)F)c2)cc1C#Cc1cnc(N)c2ccc(F)cc12 | -83.3% (active) |
| Cc1ncc(C(=O)Nc2ccc(CN3CCN(C)CC3)c(C(F)(F)F)c2)cc1C#Cc1c(N)ncc2ccccc12 | -68.9% (active) |

From PubChem BioAssay (NCI)
